The AC50 is the concentration giving half of the maximal activity seen.

These results are taken from PubChem BioAssay (EPA / NIEHS).

The nature of assay [1]: ATG_M_32_CIS: Attagene CIS-FACTORIAL HepG2 Assay for M32 Transcription Factor (Internal Marker) (AID 2282949).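 Also: background control marker of the multiplexed CIS panel rather than a real target.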 The following applies: HepG2 Attagene cis-factorial M32 reporter, mRNA; actives raise or lower the signal. In short, it runs like this: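 HepG2 cells transiently transfected with multiplexed cis-regulated reporter units, dosed 24 h. Reporter mRNA quantified by RT-PCR, 6-FAM labelling, HpaI digestion and capillary electrophoresis; bidirectional fit vs DMSO.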

Assay [2] is described as follows: ATG_M_06_CIS: Attagene CIS-FACTORIAL HepG2 Assay for M06 Transcription Factor (Internal Marker) (AID 2282950). The following applies: HepG2 Attagene CIS-FACTORIAL M06 internal marker reporter; actives raise or lower the signal. In short, it runs like this:
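HepG2 cells transiently transfected with cis-regulated multiple reporter transcription units were exposed to chemical for 24 h; reporter mRNA was quantified by RT-PCR, 6-FAM primer labelling, HpaI digestion and capillary electrophoresis, fitted bidirectionally against DMSO.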

In assay [3] the target is Hypoxia-inducible factor 1-alpha (Homo sapiens) (UniProt Q16665). Kind of assay: ATG_HIF1a_CIS: Attagene CIS-FACTORIAL HepG2 Assay for human Hypoxia Inducible Factor 1 (HIF1A) (AID 2282951). The note with it: HepG2 Attagene cis-factorial HIF1a reporter transcription; actives raise or lower the signal. The procedure, abridged: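 In this multiplexed cell assay, HepG2 cells bearing transfected cis reporters are dosed for 24 h and reporter mRNA is read by RT-PCR plus capillary electrophoresis; signal increases and decreases are both scored against DMSO.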

For assay [4], the target named is Hepatocyte nuclear factor 6 (Homo sapiens) (UniProt Q9UBC0). As to the kind of experiment: ATG_HNF6_CIS: Attagene CIS-FACTORIAL HepG2 Assay for human Hepatocyte Nuclear Factor 6 (HNF6) (AID 2282952). The note with it: HepG2 Attagene cis-factorial HNF6 reporter transcription; actives raise or lower the signal. The procedure, abridged:
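HepG2 cells transiently transfected with cis-element-driven multiplexed reporter units measuring endogenous transcription factor activity. After 24 h exposure, reporter mRNA quantified by RT-PCR, FAM-labelled fragments and capillary electrophoresis; bidirectional fitting versus DMSO.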

The target of assay [5] is Heat shock factor protein 1 (Homo sapiens) (UniProt Q00613). Kind of assay: ATG_HSE_CIS: Attagene CIS-FACTORIAL HepG2 Assay for human Heat Shock Transcription Factor 1 (HSE) (AID 2282953). The note with it: HepG2 HSE cis-reporter, Attagene RNA transcription; actives raise or lower the signal. The procedure, abridged: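 HepG2 cells transiently transfected with multiple reporter transcription units under cis-regulatory promoter control, measuring endogenous transcription factor activity. After 24 h chemical exposure, reporter mRNA quantified by RT-PCR, fluorescent labelling, HpaI digestion and capillary electrophoresis; bidirectional fit versus DMSO.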

Assay [6] is described as follows: ATG_MRE_CIS: Attagene CIS-FACTORIAL HepG2 Assay for human Metal Responsive Element (MRE) (AID 2282954). The following applies: HepG2 MRE cis-reporter transcription, Attagene multiplex; actives raise or lower the signal. The procedure, abridged: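 Step one: transfect HepG2 with cis-regulated reporter units. Step two: dose 24 h. Step three: isolate RNA, RT-PCR, 6-FAM label, HpaI digest, capillary electrophoresis. Fit bidirectionally to DMSO.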

Assay [7] is described as follows: ATG_PBREM_CIS: Attagene CIS-FACTORIAL HepG2 Assay for human Phenobarbital-responsive Enhancer Module (PBREM) (AID 2282955). The following applies: HepG2 PBREM cis-reporter, Attagene multiplexed transcription; actives raise or lower the signal. In short, it runs like this:
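After a 24 h incubation with test chemical, transfected HepG2 cells yield total RNA; reporter-specific RT-PCR products are fluorescently labelled, HpaI-digested and resolved by capillary electrophoresis against ROX size standards.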

Assay [8] deals with Paired box protein Pax-6 (Homo sapiens) (UniProt P26367). As to the kind of experiment: ATG_Pax6_CIS: Attagene CIS-FACTORIAL HepG2 Assay for human Paired Box 6 (PAX6) (AID 2282956). The following applies: HepG2 CIS-FACTORIAL PAX6 reporter transcription, RNA readout; actives raise or lower the signal. The procedure, abridged:
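HepG2 cells transiently transfected with multiplexed cis-promoter reporter units (endogenous TF activity) were dosed for 24 h. Reporter mRNA was quantified by RT-PCR, 6-FAM labeling, HpaI digestion and capillary electrophoresis; bidirectional fitting versus DMSO baseline.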

Assay [9] is described as follows: ATG_PXRE_CIS: Attagene CIS-FACTORIAL HepG2 Assay for human Pregnane X Receptor Element (PXRE) (AID 2282957). The note with it: HepG2 Attagene CIS-FACTORIAL PXRE reporter, mRNA; actives raise or lower the signal. The procedure, abridged:
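HepG2 cells transiently transfected with cis-element-driven multiplexed reporter units; after 24 h chemical exposure, reporter mRNA measured by RT-PCR, 6-FAM labelling, HpaI digestion and capillary electrophoresis. Bidirectional fitting relative to DMSO.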

Assay [10] in a line: ATG_PPRE_CIS: Attagene CIS-FACTORIAL HepG2 Assay for human Peroxisome Proliferator-activated Response Element (PPRE) (AID 2282958). The note with it: HepG2 PPRE cis-element reporter, Attagene transcription factor profiling; actives raise or lower the signal. The procedure, abridged: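 Multiplexed reporter transcription units under cis-regulatory promoters were transfected into HepG2 cells to capture endogenous factor activity. A 24 h incubation preceded RNA isolation and fluorescent RT-PCR fragment analysis.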

The nature of assay [11]: ATG_RORE_CIS: Attagene CIS-FACTORIAL HepG2 Assay for human RAR-related Orphan Receptor Element (RORE) (AID 2282959). The note with it: HepG2 Attagene cis-factorial RORE reporter, mRNA; actives raise or lower the signal. In short, it runs like this: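 Fluorescence intensity of reporter-specific cDNA fragments, separated by capillary electrophoresis, gives the signal. Source: HepG2 liver cells transiently transfected with cis-element reporters and exposed 24 h; DMSO-normalized bidirectional fit.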

Assay [12] concerns the target Transcription factor Sp1 (Homo sapiens) (UniProt P08047). As to the kind of experiment: ATG_Sp1_CIS: Attagene CIS-FACTORIAL HepG2 Assay for human Specificity Protein 1 (Sp1) (AID 2282961). The following applies: HepG2 Sp1 cis-reporter transcription, actives raise or lower the signal. The procedure, abridged: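 Sp1-driven reporter mRNA, read as capillary electrophoresis fluorescence after RT-PCR, in transiently transfected HepG2 cells dosed for 24 h; signal change in either direction relative to DMSO.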

A short description of assay [13]: ATG_SREBP_CIS: Attagene CIS-FACTORIAL HepG2 Assay for human Sterol Regulatory Element Binding (SREBP) (AID 2282962). The following applies: HepG2 Attagene cis-factorial SREBP reporter, mRNA; actives raise or lower the signal. The procedure, abridged:
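HepG2 cells transiently transfected with multiplexed cis-element reporter units report endogenous transcription factor activity. After 24 h of chemical exposure, reporter mRNA was quantified by RT-PCR, 6-FAM labelling, HpaI digestion and capillary electrophoresis; bidirectional fits used DMSO as baseline.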

The target in assay [14] is Signal transducer and activator of transcription 3 (Homo sapiens) (UniProt P40763). Kind of assay: ATG_STAT3_CIS: Attagene CIS-FACTORIAL HepG2 Assay for human Signal Transducer and Activator of Transcription 3 (STAT3) (AID 2282963). The following applies: HepG2, Attagene cis-factorial STAT3 reporter transcription; actives raise or lower the signal. In short, it runs like this:
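Transcript-level reporter assay. HepG2 transient MRTU transfection, 24 h exposure, fluorescence detection after RT-PCR and CE; DMSO baseline.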

The nature of assay [15]: ATG_TA_CIS: Attagene CIS-FACTORIAL HepG2 Assay for human TA Basal Promoter (AID 2282964). The following applies: HepG2 Attagene CIS-factorial TA basal promoter reporter; actives raise or lower the signal. In short, it runs like this:
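HepG2 cells transiently transfected with multiplexed cis-promoter reporter units, dosed 24 h. Reporter mRNA measured by RT-PCR, 6-FAM labelling, HpaI digestion and capillary electrophoresis; bidirectional fit versus DMSO baseline, serving as background control.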

A short description of assay [16]: ATG_TCF_b_cat_CIS: Attagene CIS-FACTORIAL HepG2 Assay for human T-Cell-Factor with beta-catenin (TCF/b-cat) (AID 2282965). The note with it: HepG2 TCF/beta-catenin cis-reporter transcription, actives raise or lower the signal. In short, it runs like this:
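Using capillary electrophoresis as the read-out, labelled reporter cDNA fragments from transiently transfected HepG2 were sized and quantified. Exposure lasted 24 hours; activity in either direction was referenced to DMSO.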

The nature of assay [17]: ATG_TAL_CIS: Attagene CIS-FACTORIAL HepG2 Assay for human TAL Basal Promoter (AID 2282966).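 Also: background control endpoint measuring basal TAL promoter reporter mRNA not a specific factor.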 The following applies: HepG2 Attagene cis-factorial TAL promoter reporter; actives raise or lower the signal. In short, it runs like this: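 HepG2 cells transiently transfected with multiplexed cis-promoter reporter units, dosed 24 h. Reporter mRNA quantified by RT-PCR, 6-FAM labelling, HpaI digestion and capillary electrophoresis; TAL basal promoter serves as background control, fitted bidirectionally versus DMSO.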

The nature of assay [18]: ATG_TGFb_CIS: Attagene CIS-FACTORIAL HepG2 Assay for human Transforming Growth Factor (TGF) (AID 2282967). The note with it: HepG2 Attagene CIS TGFb reporter, mRNA transcription; actives raise or lower the signal. In short, it runs like this: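 HepG2 cells transiently transfected with cis-promoter-driven multiplexed reporter units; 24 h compound exposure. Reporter mRNA measured by RT-PCR, 6-FAM labeling, HpaI digestion and capillary electrophoresis; bidirectional fit versus DMSO baseline.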

Assay [19] is described as follows: ATG_VDRE_CIS: Attagene CIS-FACTORIAL HepG2 Assay for human Vitamin D Receptor Element (VDRE) (AID 2282968). The note with it: HepG2 VDRE cis-reporter transcription, actives raise or lower the signal. In short, it runs like this:
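RT-PCR/CE readout of reporter mRNA; HepG2, transient transfection, 24 h dosing; DMSO baseline; bidirectional analysis.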

Assay [20] in a line: ATG_Sox_CIS: Attagene CIS-FACTORIAL HepG2 Assay for human SRY-box transcription factor (SOX) (AID 2282960). The following applies: HepG2 Attagene cis-factorial SOX reporter, mRNA; actives raise or lower the signal. The procedure, abridged: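 After 24 h of chemical treatment, transfected HepG2 reporter cells are lysed for total RNA. Transcript levels come from RT-PCR with labelled primer extension and capillary electrophoresis, analysed bidirectionally versus DMSO.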

The source made the active and inactive calls. The calls were made as follows: active = hit-call score of the fitted dose curve at least 0.9, where 1 is the maximum; inactive = score below 0.9.

Sequence of Hypoxia-inducible factor 1-alpha (Homo sapiens) (Q16665 whole entry, looked up): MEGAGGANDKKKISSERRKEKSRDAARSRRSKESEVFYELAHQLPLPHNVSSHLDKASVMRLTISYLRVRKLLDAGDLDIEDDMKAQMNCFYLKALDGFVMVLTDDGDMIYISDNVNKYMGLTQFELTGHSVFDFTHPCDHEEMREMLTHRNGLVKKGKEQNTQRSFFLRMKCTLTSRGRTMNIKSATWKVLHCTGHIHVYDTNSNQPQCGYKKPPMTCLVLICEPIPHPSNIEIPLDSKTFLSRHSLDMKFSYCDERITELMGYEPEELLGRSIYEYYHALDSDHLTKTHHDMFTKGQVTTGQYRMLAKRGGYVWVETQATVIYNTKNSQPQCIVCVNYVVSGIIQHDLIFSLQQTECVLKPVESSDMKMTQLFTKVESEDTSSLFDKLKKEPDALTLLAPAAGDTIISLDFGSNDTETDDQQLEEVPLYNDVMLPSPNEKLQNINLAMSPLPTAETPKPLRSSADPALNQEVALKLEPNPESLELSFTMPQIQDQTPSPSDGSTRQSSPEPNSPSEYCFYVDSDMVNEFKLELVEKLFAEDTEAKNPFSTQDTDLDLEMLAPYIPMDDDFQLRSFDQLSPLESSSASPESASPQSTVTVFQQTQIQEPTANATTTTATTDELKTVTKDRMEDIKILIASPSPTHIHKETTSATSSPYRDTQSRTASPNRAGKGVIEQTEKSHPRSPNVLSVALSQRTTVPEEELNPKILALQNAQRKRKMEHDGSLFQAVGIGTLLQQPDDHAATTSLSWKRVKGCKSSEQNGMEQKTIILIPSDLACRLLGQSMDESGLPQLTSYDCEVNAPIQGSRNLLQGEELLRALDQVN
Sequence of Heat shock factor protein 1 (Homo sapiens) (Q00613 whole entry, looked up): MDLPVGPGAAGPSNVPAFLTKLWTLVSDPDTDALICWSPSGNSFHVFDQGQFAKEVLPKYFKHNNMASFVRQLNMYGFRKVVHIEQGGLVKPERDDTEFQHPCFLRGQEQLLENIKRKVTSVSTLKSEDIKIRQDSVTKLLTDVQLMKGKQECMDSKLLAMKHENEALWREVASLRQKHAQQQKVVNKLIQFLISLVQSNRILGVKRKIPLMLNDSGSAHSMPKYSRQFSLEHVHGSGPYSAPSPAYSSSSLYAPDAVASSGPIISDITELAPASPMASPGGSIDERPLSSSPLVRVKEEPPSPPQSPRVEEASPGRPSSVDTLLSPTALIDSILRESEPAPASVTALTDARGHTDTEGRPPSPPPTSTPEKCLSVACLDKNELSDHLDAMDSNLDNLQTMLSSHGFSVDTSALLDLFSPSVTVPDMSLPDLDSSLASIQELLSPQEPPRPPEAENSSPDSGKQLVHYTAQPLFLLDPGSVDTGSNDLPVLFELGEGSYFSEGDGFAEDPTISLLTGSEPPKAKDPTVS
Sequence of Signal transducer and activator of transcription 3 (Homo sapiens) (P40763 whole entry, looked up): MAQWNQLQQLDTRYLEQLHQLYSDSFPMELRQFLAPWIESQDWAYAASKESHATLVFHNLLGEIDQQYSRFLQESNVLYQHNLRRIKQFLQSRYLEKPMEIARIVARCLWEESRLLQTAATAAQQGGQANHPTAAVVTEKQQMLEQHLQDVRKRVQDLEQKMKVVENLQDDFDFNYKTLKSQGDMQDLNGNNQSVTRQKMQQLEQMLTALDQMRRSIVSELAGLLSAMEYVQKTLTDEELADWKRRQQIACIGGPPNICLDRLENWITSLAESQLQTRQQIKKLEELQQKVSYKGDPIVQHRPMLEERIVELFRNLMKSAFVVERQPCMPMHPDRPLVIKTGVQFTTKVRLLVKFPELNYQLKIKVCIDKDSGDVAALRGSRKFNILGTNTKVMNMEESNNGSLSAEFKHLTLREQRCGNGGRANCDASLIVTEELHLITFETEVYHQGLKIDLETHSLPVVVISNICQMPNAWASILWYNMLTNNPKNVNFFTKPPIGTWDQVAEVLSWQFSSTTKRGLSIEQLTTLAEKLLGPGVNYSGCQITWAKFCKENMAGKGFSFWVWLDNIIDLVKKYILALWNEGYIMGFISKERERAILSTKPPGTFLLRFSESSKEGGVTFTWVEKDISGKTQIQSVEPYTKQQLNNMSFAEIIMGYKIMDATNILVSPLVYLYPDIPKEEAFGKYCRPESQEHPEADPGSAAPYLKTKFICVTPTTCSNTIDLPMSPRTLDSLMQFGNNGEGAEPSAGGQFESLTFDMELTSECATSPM
Sequence of Hepatocyte nuclear factor 6 (Homo sapiens) (Q9UBC0 whole entry, looked up, the tested form may be a part): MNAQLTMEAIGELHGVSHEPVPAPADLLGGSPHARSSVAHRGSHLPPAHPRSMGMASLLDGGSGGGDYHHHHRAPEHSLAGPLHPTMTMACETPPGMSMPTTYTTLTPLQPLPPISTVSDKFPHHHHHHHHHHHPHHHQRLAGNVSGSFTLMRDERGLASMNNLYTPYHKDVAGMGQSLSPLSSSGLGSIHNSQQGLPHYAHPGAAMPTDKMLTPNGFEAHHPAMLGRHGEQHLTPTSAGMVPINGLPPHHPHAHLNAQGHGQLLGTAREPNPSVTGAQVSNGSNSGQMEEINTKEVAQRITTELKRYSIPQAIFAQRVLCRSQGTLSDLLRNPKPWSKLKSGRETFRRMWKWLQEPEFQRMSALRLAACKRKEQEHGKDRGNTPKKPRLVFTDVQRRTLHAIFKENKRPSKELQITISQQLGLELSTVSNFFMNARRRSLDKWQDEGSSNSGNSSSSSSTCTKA
Sequence of Paired box protein Pax-6 (Homo sapiens) (P26367 whole entry, looked up): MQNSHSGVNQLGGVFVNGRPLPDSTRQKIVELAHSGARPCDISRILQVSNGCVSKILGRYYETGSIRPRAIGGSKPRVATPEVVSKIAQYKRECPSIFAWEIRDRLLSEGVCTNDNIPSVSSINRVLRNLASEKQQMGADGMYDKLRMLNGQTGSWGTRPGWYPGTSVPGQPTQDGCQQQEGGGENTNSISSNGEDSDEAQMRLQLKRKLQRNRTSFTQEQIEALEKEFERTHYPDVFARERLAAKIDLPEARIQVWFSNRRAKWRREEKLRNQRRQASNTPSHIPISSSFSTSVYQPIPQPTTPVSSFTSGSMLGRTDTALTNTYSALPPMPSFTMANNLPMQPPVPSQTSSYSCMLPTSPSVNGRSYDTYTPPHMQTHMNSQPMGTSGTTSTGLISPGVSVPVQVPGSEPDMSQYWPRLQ
Sequence of Transcription factor Sp1 (Homo sapiens) (P08047 whole entry, looked up): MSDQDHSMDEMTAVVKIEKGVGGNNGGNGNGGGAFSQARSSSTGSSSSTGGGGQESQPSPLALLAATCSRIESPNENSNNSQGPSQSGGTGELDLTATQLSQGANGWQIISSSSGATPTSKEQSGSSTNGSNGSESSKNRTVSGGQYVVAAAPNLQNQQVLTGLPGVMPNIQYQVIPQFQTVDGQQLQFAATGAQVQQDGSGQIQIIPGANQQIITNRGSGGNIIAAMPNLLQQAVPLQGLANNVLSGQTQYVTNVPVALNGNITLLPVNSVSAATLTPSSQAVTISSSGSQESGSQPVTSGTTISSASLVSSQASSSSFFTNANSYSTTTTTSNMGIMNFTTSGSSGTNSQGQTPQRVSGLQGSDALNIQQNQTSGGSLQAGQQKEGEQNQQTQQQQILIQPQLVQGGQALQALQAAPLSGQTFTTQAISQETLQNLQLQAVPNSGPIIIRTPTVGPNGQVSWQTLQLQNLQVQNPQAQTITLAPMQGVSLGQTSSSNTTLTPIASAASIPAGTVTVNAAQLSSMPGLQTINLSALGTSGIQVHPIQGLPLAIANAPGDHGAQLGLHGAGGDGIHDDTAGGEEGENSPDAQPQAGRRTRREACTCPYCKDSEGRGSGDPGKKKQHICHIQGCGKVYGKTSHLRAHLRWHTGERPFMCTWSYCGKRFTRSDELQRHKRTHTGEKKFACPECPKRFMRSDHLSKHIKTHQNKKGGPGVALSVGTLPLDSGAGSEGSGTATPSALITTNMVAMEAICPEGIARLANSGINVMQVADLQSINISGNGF

`Cc1cc(-c2cc(C)c(N)c(C)c2)cc(C)c1N`: the outcome in assay [1], in assay [2], in assay [3], in [4], in [5] and in [6] was inactive. Further, the outcome in [7], in [8], in assay [10], in assay [11], in assay [12] and in assay [13] was inactive. The result in [14], in assay [15], in assay [16], in [17], in assay [18] and in assay [19] was inactive. Besides, in [9], the AC50 was 26.5 µM (active).

As for `CCOc1cc(C=O)ccc1O`, the compound was classed as inactive in assay [1], in assay [2], in assay [3], in assay [4], in assay [5] and in assay [6]. The outcome in assay [7], in assay [8], in [11], in [20], in assay [12] and in [13] was inactive. Further, the outcome in [14], in assay [15], in [16], in assay [17], in [18] and in assay [19] was inactive.

As for `OC[P+](CO)(CO)CO`, the compound was called inactive in assay [1], in assay [2], in assay [3], in assay [4], in [5] and in assay [6]. The result in [7], in assay [8], in assay [9], in [20], in assay [12] and in assay [13] was inactive. Further, the result in assay [14], in [15], in assay [16], in assay [17], in [18] and in assay [19] was inactive.

On to `CCCCCCCCBr`, for which the result in [1], in assay [2], in [3], in [4], in assay [5] and in assay [6] was inactive. Moreover, the outcome in assay [7], in assay [8], in assay [9], in assay [11], in assay [20] and in assay [12] was inactive. For the same compound, the result in assay [13], in assay [14], in [15], in assay [16], in [17] and in assay [19] was inactive.
